Shown are actives, neighbours in structure and some others; about 18% of the full set was active somewhere.
IL1B secr inh: inhibitors of inflammasome signaling (IL-1 beta secretion); 4.7% of 360,000 active; THP-1 LPS/ATP IL-1B secretion, AlphaLISA, 16 h; active compounds read low; AID 743279; activity change, % at 57.5 µM; in the data active = activity change below about -50%; inconclusive = mostly about -30% to -49%
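THP-1 cells pretreated 1 hr with compounds (up to 57.5 uM final), then stimulated with LPS (250 ng/mL final) plus ATP (1.25 mM final); secreted IL-1B measured by AlphaLISA after 16 hr, decreased signal indicating inhibition.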
TDP1 inh: inhibitors of human tyrosyl-DNA phosphodiesterase TDP1 | Potency, µM (series often up to 130 µM), without a hit: top-dose activity change, negative = inhibition, usual class: inhibitors | 0.28% of 350,000 active | recombinant TDP1, AlphaScreen DNA substrate cleavage; note: potency is the fitted concentration of half-maximal effect; nearly all actives have a fitted effect of over 40% in size
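Compounds were preincubated with Tdp1 (1 nM final) for 15 min at room temperature before substrate (15 nM final) started a 5 min reaction; beads (10 ug/ml final) were then added for 10 min before AlphaScreen detection.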
CtBP-E1A inh: inhibitors of CtBP/E1A interaction; AlphaScreen GST-E1A/His-CtBP binding, 1536-well; active compounds read low; activity change, % (test concentration not listed); 0.49% of 340,000 active; in the data active = activity change below about -65%; inconclusive = mostly about -30% to -63%
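Homogeneous bead-based format: GST-tagged E1A captured on glutathione donor beads, His-tagged CtBP on nickel acceptor beads; compounds precede bead addition by 2 h at 37 °C.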
DT40 TDP1 no CPT: qHTS for Inhibitors of human tyrosyl-DNA phosphodiesterase 1 (TDP1): qHTS in cells in absence of CPT. DT40 Tdp1-/- hTDP1 cells, no CPT, ATP luminescence, 48 h. Potency, µM (doses to about 46.2 µM), without a hit: at the top dose activity change, negative = growth inhibition, actives largely listed as inhibitors. 15% of 420,000 active; note: potency is the fitted concentration of half-maximal effect; nearly all actives have a fitted effect of over 55% in size
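Chicken DT40 Tdp1-/- cells complemented with human TDP1, screened without camptothecin (DMSO vehicle only), 400 cells/well. Compounds pin-transferred, cells incubated at 37 °C for at least 48 hr. Growth read as ATP-dependent luminescence (CellTiter-Glo, 30 min at RT).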
Six1-Eya2 inh: inhibitors of human Six1/Eya2 interaction; 0.56% of 360,000 active; activity change, % (test concentration not listed); Q15475+O00167; AID 651725; AlphaScreen GST-Six1/His-Eya2 binding, biochemical; active compounds read low; in the data active = activity change below about -65%; inconclusive = mostly about -30% to -63%
Target sequence (O00167 whole entry, looked up): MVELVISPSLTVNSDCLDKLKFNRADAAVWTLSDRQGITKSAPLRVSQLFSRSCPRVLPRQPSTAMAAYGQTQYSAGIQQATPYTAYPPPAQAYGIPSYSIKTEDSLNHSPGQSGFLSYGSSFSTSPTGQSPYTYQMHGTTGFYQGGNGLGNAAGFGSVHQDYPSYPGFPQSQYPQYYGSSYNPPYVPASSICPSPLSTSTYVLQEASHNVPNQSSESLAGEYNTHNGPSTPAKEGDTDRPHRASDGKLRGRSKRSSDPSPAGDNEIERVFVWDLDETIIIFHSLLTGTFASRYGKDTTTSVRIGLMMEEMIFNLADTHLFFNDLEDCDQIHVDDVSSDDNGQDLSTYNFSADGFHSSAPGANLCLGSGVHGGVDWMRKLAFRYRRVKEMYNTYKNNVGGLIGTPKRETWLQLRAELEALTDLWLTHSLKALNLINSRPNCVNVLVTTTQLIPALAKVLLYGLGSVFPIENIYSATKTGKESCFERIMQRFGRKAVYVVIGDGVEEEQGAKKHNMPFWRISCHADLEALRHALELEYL
Target sequence (Q15475 whole entry, looked up): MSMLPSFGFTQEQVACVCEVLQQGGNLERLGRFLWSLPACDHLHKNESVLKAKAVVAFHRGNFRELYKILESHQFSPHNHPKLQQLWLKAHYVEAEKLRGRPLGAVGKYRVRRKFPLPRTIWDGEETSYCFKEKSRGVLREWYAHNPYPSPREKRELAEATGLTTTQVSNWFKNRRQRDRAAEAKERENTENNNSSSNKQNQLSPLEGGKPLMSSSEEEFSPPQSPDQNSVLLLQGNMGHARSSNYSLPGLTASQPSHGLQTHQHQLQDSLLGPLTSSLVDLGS
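Six1/Eya2 binding was read as AlphaScreen signal after compounds were pinned into GST-Six1 plus His-tagged Eya2 (5X stock 250/500 nM) in pH 8.0 Tris/NaCl/TCEP buffer, beads added, then incubated 1 h, 37 C, dark.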
DT40 TDP1 CPT: DT40-hTDP1 cell growth loss with CPT; 12% of 420,000 active; Potency, µM (doses to about 46.2 µM), for the others: top-dose activity change, negative = growth inhibition, most hits filed as inhibitors; chicken DT40 Tdp1-/-;hTDP1 cells + 20 nM CPT, ATP luminescence, 48 h; AID 686979; note: potency is the fitted concentration of half-maximal effect; nearly all actives have a fitted effect of over 55% in size
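Chicken DT40 Tdp1-/- cells stably complemented with human TDP1 were seeded at 400 cells/well in medium containing 20 nM camptothecin, exposed to pin-transferred compounds, and grown at 37 °C for at least 48 hr. Viability was read as ATP luminescence.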
* hit, by the source's call. Unless noted, calls come from the whole dose curve; as a rule, active = well fitted curve in the direction sought with a large enough effect; inconclusive = small, poorly fitted or top-dose-only effect, or another doubt; inactive = no such curve, though single readings can be large; an effect the other way counts as inactive or inconclusive. % is set by controls: 0 for no effect and ±100 for the full control effect.

CCOC(=O)C1(CCOc2ccccc2)CCN(Cc2ccncc2)CC1 was read as IL1B secr inh -20, TDP1 inh 6%, CtBP-E1A inh -1, DT40 TDP1 no CPT 26µM*, Six1-Eya2 inh -3 and DT40 TDP1 CPT inconclusive.
Cc1onc(-c2ccccc2Cl)c1C(=O)Nc1ccccc1C(=O)NC(C)C was read as IL1B secr inh inconclusive, TDP1 inh 0%, CtBP-E1A inh -10, DT40 TDP1 no CPT 2.3µM*, Six1-Eya2 inh -9 and DT40 TDP1 CPT 3.3µM*.
Screening COC(=O)[C@]12CCCCC=C1N(CCc1ccc(OC)c(OC)c1)C(=O)[C@H](CC(=O)NCC13CC4CC(CC(C4)C1)C3)C2 returned IL1B secr inh inconclusive, CtBP-E1A inh 0, DT40 TDP1 no CPT inconclusive, Six1-Eya2 inh -6 and DT40 TDP1 CPT inconclusive.
`Cc1n[nH]c(C)c1S(=O)(=O)N(CC(=O)Nc1ccc2c(c1)OCCO2)c1ccc(C(C)C)cc1` gave IL1B secr inh -21, TDP1 inh 7%, CtBP-E1A inh -2, DT40 TDP1 no CPT inconclusive, Six1-Eya2 inh -8 and DT40 TDP1 CPT -20%.
`CC1(C)CC(=O)C2=C(C1)c1c(ccc3ncccc13)NC2c1cccs1` (stereo not given) gave IL1B secr inh 0, TDP1 inh -5%, CtBP-E1A inh 1, DT40 TDP1 no CPT 3.7µM*, Six1-Eya2 inh 0 and DT40 TDP1 CPT 5.2µM*.
For COc1ccc(OCC(=O)NNC(=S)NC(=O)C2CC2)cc1 the results were IL1B secr inh 29, TDP1 inh 5%, CtBP-E1A inh 0, DT40 TDP1 no CPT inconclusive, Six1-Eya2 inh 11 and DT40 TDP1 CPT 16µM*.
For CSc1ccc(Cn2c(C)c(C(=O)NCc3ccco3)sc2=O)cc1 the results were IL1B secr inh -101*, CtBP-E1A inh -11, DT40 TDP1 no CPT inconclusive, Six1-Eya2 inh -12 and DT40 TDP1 CPT inconclusive.
For COc1cc2c(cc1OC)C(COc1ccc3c(C)cc(=O)oc3c1)N(C(=O)c1ccc(C)cc1)CC2 (stereo not given) the results were TDP1 inh 6%, DT40 TDP1 no CPT inconclusive and DT40 TDP1 CPT inconclusive.
For Cc1ccc(NC(=O)c2ccc(OC(F)F)cc2)cc1S(=O)(=O)N(C)C the results were IL1B secr inh 0, TDP1 inh 0%, CtBP-E1A inh -4, DT40 TDP1 no CPT inconclusive, Six1-Eya2 inh -10 and DT40 TDP1 CPT inconclusive.
CC(C)(C)[C@@H](O)C(Cc1ccc(Cl)cc1)n1cncn1 (stereo not given in full) was read as TDP1 inh 13%.
For COc1cc(NC(=O)c2cc3c(CO)cnc(C)c3oc2=Nc2cccc(C(N)=O)c2)cc(OC)c1 the results were IL1B secr inh -6, DT40 TDP1 no CPT inconclusive, Six1-Eya2 inh -10 and DT40 TDP1 CPT -27%.
For Cc1ccc(OCC(=O)N(Cc2nc(-c3ccccc3)no2)C(C)C)cc1C the results were TDP1 inh -4%, DT40 TDP1 no CPT inconclusive and DT40 TDP1 CPT inconclusive.
Cc1ccc2nc(-c3ccccn3)cc(C(=O)NCCc3ccc(F)cc3)c2c1 was read as IL1B secr inh 15, TDP1 inh 1%, CtBP-E1A inh 1, DT40 TDP1 no CPT 21µM*, Six1-Eya2 inh -1 and DT40 TDP1 CPT inconclusive.
`COc1ccccc1C(=O)Nc1ccnn1C1CCN(C(=O)C2CCOC2)CC1` (stereo not given) gave IL1B secr inh 113, TDP1 inh 3%, CtBP-E1A inh 0, DT40 TDP1 no CPT -1%, Six1-Eya2 inh 0 and DT40 TDP1 CPT -5%.
`CCN(CC)CCCNC(=O)c1ccc(Cn2c(=O)[nH]c3cc(OC)c(OC)cc3c2=O)cc1` gave TDP1 inh 3%, DT40 TDP1 no CPT -13% and DT40 TDP1 CPT -10%.
For CCOC(=O)C1=C(C)NC(=O)NC1c1ccc(N(C)C)cc1 (stereo not given) the results were IL1B secr inh 1, TDP1 inh -1%, CtBP-E1A inh 1, DT40 TDP1 no CPT -5%, Six1-Eya2 inh 1 and DT40 TDP1 CPT -2%.
Screening O=C1c2[nH]nc(-c3ccccc3O)c2C(c2ccc(Cl)cc2)N1Cc1ccco1 (stereo not given) returned TDP1 inh 15%, DT40 TDP1 no CPT inconclusive and DT40 TDP1 CPT 16µM*.
`O=C1CC(c2nc3ccccc3n2CCCOc2ccccc2)CN1c1ccc(F)cc1` (stereo not given) gave TDP1 inh 5%, DT40 TDP1 no CPT 8.2µM* and DT40 TDP1 CPT 16µM*.
For CC(C)c1ccc(NC(=O)C2CCCN(S(=O)(=O)c3ccc4[nH]c(=O)ccc4c3)C2)cc1 (stereo not given) the results were TDP1 inh 8%, DT40 TDP1 no CPT -24% and DT40 TDP1 CPT 12µM*.
For Cc1cccc(-n2ncc3c(Nc4ccc(Oc5ccc(Cl)cc5)cc4)ncnc32)c1 the results were TDP1 inh 0%, DT40 TDP1 no CPT 15µM* and DT40 TDP1 CPT 18µM*.
`CCN(c1cccc(C)c1)S(=O)(=O)c1ccc2c(c1)CCN2C(C)=O` gave IL1B secr inh 16, TDP1 inh -1%, CtBP-E1A inh 2, DT40 TDP1 no CPT 16µM*, Six1-Eya2 inh 0 and DT40 TDP1 CPT inconclusive.
For O=C(COC(=O)/C=C/c1ccc2c(c1)OCO2)NC1CC1 the results were IL1B secr inh 6, TDP1 inh 8%, DT40 TDP1 no CPT -8%, Six1-Eya2 inh 8 and DT40 TDP1 CPT -7%.
`Cn1c(SCc2cccnc2)nc2c(c1=O)SCC2` gave IL1B secr inh 13, TDP1 inh 8%, CtBP-E1A inh -9, DT40 TDP1 no CPT 8%, Six1-Eya2 inh -12 and DT40 TDP1 CPT -3%.
`O=C(CN(Cc1ccccc1)S(=O)(=O)c1ccc(Br)cc1)NCc1ccco1` gave IL1B secr inh -9, TDP1 inh -4%, CtBP-E1A inh -7, DT40 TDP1 no CPT -5%, Six1-Eya2 inh -5 and DT40 TDP1 CPT -8%.
`Cc1cc(C)c(NC(=O)C2C3/C=C\CCCCC32)c(C)c1` (stereo not given) gave IL1B secr inh -12, TDP1 inh 2%, CtBP-E1A inh -8, DT40 TDP1 no CPT inconclusive, Six1-Eya2 inh -3 and DT40 TDP1 CPT 2%.
CC[C@H](C)[C@H](NC(=O)[C@H](CCC(=O)O)NC(=O)[C@H](CO)NC(=O)[C@@H](NC(=O)[C@@H](N)CO)C(C)C)C(=O)N[C@@H](CCC(N)=O)C(=O)N[C@@H](CC(C)C)C(=O)N[C@@H](CCSC)C(=O)N[C@@H](Cc1cnc[nH]1)C(=O)N[C@@H](CC(N)=O)C(=O)N[C@@H](CC(C)C)C(=O)NCC(=O)N[C@@H](CCCCN)C(=O)N[C@@H](Cc1cnc[nH]1)C(=O)N[C@@H](CC(C)C)C(=O)N[C@@H](CC(N)=O)C(=O)N[C@@H](CO)C(=O)N[C@@H](CCSC)C(=O)N[C@@H](CCC(=O)O)C(=O)N[C@@H](CCCNC(=N)N)C(=O)N[C@H](C(=O)N[C@@H](CCC(=O)O)C(=O)N[C@@H](Cc1c[nH]c2ccccc12)C(=O)N[C@@H](CC(C)C)C(=O)N[C@@H](CCCNC(=N)N)C(=O)N[C@@H](CCCCN)C(=O)N[C@@H](CCCCN)C(=O)N[C@@H](CC(C)C)C(=O)N[C@@H](CCC(N)=O)C(=O)N[C@@H](CC(=O)O)C(=O)N[C@H](C(=O)N[C@@H](Cc1cnc[nH]1)C(=O)N[C@@H](CC(N)=O)C(=O)N[C@@H](Cc1ccccc1)C(=O)N[C@H](C(=O)N[C@@H](C)C(=O)N[C@@H](CC(C)C)C(=O)NCC(=O)O)C(C)C)C(C)C)C(C)C was read as TDP1 inh 20%.
Screening COc1ccc(CC(=O)NCC(=O)N/N=C/c2sccc2C)cc1 returned IL1B secr inh -7, TDP1 inh 1%, CtBP-E1A inh -7, DT40 TDP1 no CPT 2%, Six1-Eya2 inh 3 and DT40 TDP1 CPT 1%.

Screens deposited in PubChem by National Center for Advancing Translational Sciences (NCATS).
